Compound activity as filed in PubChem.
The list is not random: actives were taken first. Their share in the collection is about 1.7%.
mIDH1 inhibitor: qHTS for Inhibitors of mutant isocitrate dehydrogenase 1 (IDH1): qHTS; hit rate 0.093% among 390,000; Isocitrate dehydrogenase [NADP] cytoplasmic (Homo sapiens), O75874; Potency, µM (titrated, usually from 76.6 µM), usual class: inhibitors; IDH1-R132H enzyme, NADPH consumption, diaphorase/resazurin fluorescence; note: nearly all actives have a fitted effect of over 65% in size
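IDH1-R132H (0.5 ug/mL) preincubated 30 min with compound, then NADPH (0.016 mM) and alpha-KG (2 mM) added; 80 min at RT, pH 7.5. Remaining NADPH coupled via diaphorase/resazurin to fluorescence (540/590 nm); concentration-response curves normalized to no-enzyme control.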
GLP-1R inv ag: qHTS of GLP-1 Receptor Inverse Agonists (Inhibition Mode); AID 624417, 2012; HEK293 GLP-1R CRE-luciferase, luminescence, 24 h; GLP-1R form is constitutively active; Potency, µM (highest dose often 38.3 µM), usual class: inhibitors; hit rate 1.6% among 410,000; note: nearly all actives have a fitted effect of over 55% in size
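HEK293 cells stably co-expressing a cAMP-responsive luciferase reporter and constitutively active GLP-1R were seeded, incubated 12 h, then exposed to compounds for 24 h at 37 C. Luminescence was read 12 min after detection reagent; inverse agonists lower signal.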
LDHA block: qHTS assay for inhibitors of human lactate dehydrogenase | L-lactate dehydrogenase A chain (Homo sapiens), P00338 | purified LDHA, NADH/diaphorase-resazurin fluorescence; stronger effect = lower value | activity change, % (values are at about 110 or 230 µM) | hit rate 0.15% among 480,000; in the data active = activity change below about -30%; inconclusive = mostly about -25% to -30%
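Human LDH5 at 2 nM final in Tris HCl pH 7.4 with 0.06 mM NADH and 0.2 mM pyruvate, reacted 5 minutes at room temperature. Remaining NADH coupled via diaphorase/resazurin; resorufin fluorescence read at 0 and 20 minutes, normalized to enzyme-free and DMSO wells.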
GLP1R cytotox: qHTS of GLP-1 Receptor Inverse Agonists: Cytotox Screen. HEK293 cAMP-luciferase reporter cells, luminescence, 24 h. Potency, µM (highest dose often 38.3 µM), actives largely listed as inhibitors. hit rate 0.13% among 410,000;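 note: loss of luciferase light is scored as toxicity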
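Step one: seed cells (200 cells/uL, DMEM with 10% Nu serum, 1% pen-strep). Step two: 12-hour incubation at 37 deg C. Step three: pin 23 nL compound, incubate 24 hr. Step four: add luciferase reagent, read luminescence 12 min later.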
GLP-1R agonist: qHTS of GLP-1 Receptor Agonists; hit rate 0.007% among 380,000; Glucagon-like peptide 1 receptor (Homo sapiens), P43220; Potency, µM (series often up to 45.6 µM), actives largely listed as activators; HEK293 GLP-1R CRE-luciferase, luminescence, 4-6 h; cells express a hypersensitive GLP-1R form
PTHR1 ag: qHTS for PTHR1 Agonists: Primary Screen; Parathyroid hormone/parathyroid hormone-related peptide receptor (Homo sapiens), Q03431; HEK293 GP2 PTHR1 cells, GloSensor cAMP luminescence, 1 h; Potency, µM (series often up to 115 µM), usual class: activators; hit rate 0.075% among 410,000; AID 743266, 2014; note: nearly all actives have a fitted effect of over 55% in size
Target sequence (Q03431 whole entry, looked up): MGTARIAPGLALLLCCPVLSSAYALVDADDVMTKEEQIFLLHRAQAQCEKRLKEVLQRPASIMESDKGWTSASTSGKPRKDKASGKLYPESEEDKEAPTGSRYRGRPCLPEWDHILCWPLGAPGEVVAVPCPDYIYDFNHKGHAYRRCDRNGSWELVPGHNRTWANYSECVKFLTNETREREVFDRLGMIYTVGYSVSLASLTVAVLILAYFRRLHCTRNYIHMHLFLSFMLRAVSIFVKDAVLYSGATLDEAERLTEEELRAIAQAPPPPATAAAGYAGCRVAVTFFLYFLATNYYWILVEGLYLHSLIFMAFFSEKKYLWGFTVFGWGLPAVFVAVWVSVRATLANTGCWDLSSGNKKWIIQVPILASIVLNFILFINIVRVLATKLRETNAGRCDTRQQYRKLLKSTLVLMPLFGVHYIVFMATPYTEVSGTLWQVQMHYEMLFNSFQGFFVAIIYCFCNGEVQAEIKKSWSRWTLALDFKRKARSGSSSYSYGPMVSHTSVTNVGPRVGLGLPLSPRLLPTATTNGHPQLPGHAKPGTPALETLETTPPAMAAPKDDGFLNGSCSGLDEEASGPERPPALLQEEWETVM
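HEK-293-derived GP2 cells expressing PTHR1 and a GloSensor cAMP reporter, 3,000/well, plated overnight, given luciferin plus IBMX (each 0.5 mM as added) for 1 h at 37 °C, then compound for 1 h at 37 °C. Luminescence was read after 15 min at room temperature.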
A number is an active result. Unless noted, calls come from the whole dose curve; as a rule, active = well fitted curve in the direction sought with a large enough effect; inconclusive = small, poorly fitted or top-dose-only effect, or another doubt; inactive = no such curve, though single readings can be large; an effect the other way counts as inactive or inconclusive.

For Cc1cc(C(=O)COC(=O)c2cccs2)c(C)n1Cc1ccco1 the results were LDHA block -33.
Screening CCN(CC)CCCNC(=O)c1cc(-c2ccc(O)cc2)on1 returned mIDH1 inhibitor inactive, GLP-1R inv ag inactive, LDHA block inactive, GLP1R cytotox inactive, GLP-1R agonist inactive and PTHR1 ag inactive.
Screening Cc1ccc(-n2ccc(=O)c(C(=O)Nc3ccc(S(=O)(=O)Nc4onc(C)c4C)cc3)n2)cc1 returned mIDH1 inhibitor inactive, GLP-1R inv ag inactive, LDHA block -62.4, GLP1R cytotox inactive, GLP-1R agonist inactive and PTHR1 ag inconclusive.
For Cc1ccc(S(=O)(=O)N(Cc2ccccc2)c2ccccc2C(=O)N2CCCCC2)cc1 the results were mIDH1 inhibitor inactive, GLP-1R inv ag 8.9µM, LDHA block inactive, GLP1R cytotox inconclusive, GLP-1R agonist inactive and PTHR1 ag inactive.
Screening COc1ccc(CCN(C)CC(O)COC(c2ccc(F)cc2)c2ccc(F)cc2)cc1OC (stereo unspecified) returned mIDH1 inhibitor inactive, GLP-1R inv ag 5µM, LDHA block inactive, GLP1R cytotox inconclusive, GLP-1R agonist inactive and PTHR1 ag inactive.
For Fc1ccc(Sc2cc(Sc3ccc(F)cc3)ncn2)cc1 the results were LDHA block inactive.
Screening CNc1nc(SCc2ccccc2Cl)nc2c1CCCC2 returned mIDH1 inhibitor inactive, GLP-1R inv ag 10µM, LDHA block inactive, GLP1R cytotox inactive, GLP-1R agonist inactive and PTHR1 ag inactive.
`Cc1cc(NC(=O)c2cccc(COc3ccc(Br)cc3)c2)no1` gave mIDH1 inhibitor inactive, GLP-1R inv ag 1µM, LDHA block inactive, GLP1R cytotox inactive, GLP-1R agonist inactive and PTHR1 ag inactive.
`N#CC(C#N)=c1ccc2c(c1)NC1(CCCCC1)N=2` gave mIDH1 inhibitor inactive, GLP-1R inv ag inactive, LDHA block inactive, GLP1R cytotox 10µM, GLP-1R agonist inactive and PTHR1 ag inactive.
`CCc1cc2c(CN3CCN(C(=O)C4COc5ccccc5O4)CC3)cc(=O)oc2cc1O` (stereo unspecified) gave LDHA block inactive.
`Cc1ccc(Sc2ncccc2Cl)cc1` gave LDHA block inactive.
COc1ccc(Br)cc1CNC(=O)CCCc1cn(C)c2ccccc12 was read as mIDH1 inhibitor inactive, GLP-1R inv ag 22µM, LDHA block inactive, GLP1R cytotox inactive, GLP-1R agonist inactive and PTHR1 ag inactive.
`CCN(CC)CCN(Cc1cc2cc(C)c(C)cc2[nH]c1=O)C(=S)NCc1ccco1` gave mIDH1 inhibitor inactive, GLP-1R inv ag 10µM, LDHA block inactive, GLP1R cytotox inconclusive, GLP-1R agonist inactive and PTHR1 ag inactive.
For Cn1ccc2cc(S(=O)(=O)N3CCC(C(=O)NCCCN4CCOCC4)CC3)ccc21 the results were LDHA block inactive.
CCN1CCN(Cc2ccc(NC(=O)c3cc(NC(=O)C(=O)c4c[nH]c5ccccc45)cc(OC)c3)cc2C(F)(F)F)CC1 was read as mIDH1 inhibitor inactive, GLP-1R inv ag 10µM, LDHA block inactive, GLP1R cytotox inconclusive, GLP-1R agonist inactive and PTHR1 ag inactive.
For Cc1ccc(C)c(NC(=S)c2ccc3ccccc3n2)c1 the results were mIDH1 inhibitor inactive, GLP-1R inv ag 5.6µM, LDHA block inactive, GLP1R cytotox 2.8µM, GLP-1R agonist inactive and PTHR1 ag inactive.
N#CC1=C(N)OC2=C(C(=O)CCC2)C1c1ccc(-c2c(Cl)cc(Cl)cc2Cl)o1 (stereo unspecified) was read as LDHA block inactive.
CC(NCC(=O)NC1(C#N)CCCCC1)c1ccc(Cl)cc1Cl (stereo unspecified) was read as LDHA block inactive.
Screening Cc1onc(-c2c(F)cccc2Cl)c1C(=O)OCC(=O)NC(=O)NCC(C)C returned mIDH1 inhibitor inactive, GLP-1R inv ag 13µM, LDHA block inactive, GLP1R cytotox inactive, GLP-1R agonist inactive and PTHR1 ag inactive.
For CC(C)NC(=O)C1CCN(C(=O)c2ccc3ccccc3n2)CC1 the results were LDHA block inactive.
For CCOc1ccc(C(=O)Nc2ccc3nc(Nc4cccc(C(F)(F)F)c4)cc(C)c3c2)cc1OCC the results were mIDH1 inhibitor inactive, GLP-1R inv ag inactive, LDHA block inactive, GLP1R cytotox inactive, GLP-1R agonist inactive and PTHR1 ag inactive.
Screening Cc1ccc(S(=O)(=O)N2CCC(C(=O)Nc3cc(C(F)(F)F)ccc3N3CCOCC3)CC2)cc1C returned mIDH1 inhibitor inactive, GLP-1R inv ag 13µM, LDHA block inactive, GLP1R cytotox inactive, GLP-1R agonist inactive and PTHR1 ag inactive.
Screening CC(=O)Oc1ccc(C(=O)[C@H]2[C@H]3C(=O)N(c4ccc(C)cc4)C(=O)[C@H]3[C@@H]3C=CC=NN32)cc1 returned mIDH1 inhibitor inactive, GLP-1R inv ag inactive, LDHA block inactive, GLP1R cytotox inactive, GLP-1R agonist inactive and PTHR1 ag inactive.
COc1ccc(N2CCN(C(=O)c3cn(CC(C)C)c(=O)c4c3c3ccccc3n4C)CC2)cc1 was read as mIDH1 inhibitor inactive, GLP-1R inv ag inconclusive, LDHA block inactive, GLP1R cytotox inactive and PTHR1 ag inactive.
`Cc1ccc2[nH]cc(C(c3ccccc3)c3ccc(Cl)s3)c2c1` (stereo unspecified) gave mIDH1 inhibitor inactive, GLP-1R inv ag 10µM, LDHA block inactive, GLP1R cytotox inactive and PTHR1 ag inactive.
`CC(C)Cn1nc(NC(=O)c2cccs2)c2cc3ccccc3nc21` gave mIDH1 inhibitor inactive, GLP-1R inv ag inconclusive, LDHA block inactive, GLP1R cytotox inactive, GLP-1R agonist inactive and PTHR1 ag inactive.
For Cc1cc(CN2CCN(Cc3nc(C(C)C)no3)CC2)no1 the results were LDHA block inactive.
